Results taken from PubChem BioAssay AID1159580 (chemical genetic matrix, 2015).
Out of some 5,500 compounds screened, about 2,000 (36%) were called active. Roughly 18% stayed inconclusive and do not appear here. The list shows a part of the results. Unmarked numbers belong to inactive results. Rule as the data show it: active = normalized growth mostly below about 0.91 (no sharp cut-off); inconclusive = no clear call, values can overlap the other calls; inactive = mostly above about 0.92.

Test: chemical genetic growth profiling, strain panel (AID 1159580);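 also: tested at 20 µM; growth read once vehicle control cultures reached saturation at 30 °C; 1 = growth at the plate median or of vehicle wells; lower values mean less growth of the strain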
Conditions: S. cerevisiae deletion strains, growth OD

SMILES: COc1cc(NS(C)(=O)=O)ccc1Cc1c2ccccc2nc2ccccc12
- normalized growth (locus YAL021C, strain ccr4, stronger effect = lower value): 0.785 (active)
- normalized growth (locus YAL026C, strain drs2, stronger effect = lower value): 1
- normalized growth (locus YAL030W, strain snc1, stronger effect = lower value): 0.971
- normalized growth (locus YBL061C, strain skt5, stronger effect = lower value): 1.01
- normalized growth (locus YBR009C, strain hhf1, stronger effect = lower value): 0.828 (active)
- normalized growth (locus YBR023C, strain chs3, stronger effect = lower value): 0.988
- normalized growth (locus YBR171W, strain sec66, stronger effect = lower value): 1.02
- normalized growth (locus YBR231C, strain swc5, stronger effect = lower value): 0.969
- normalized growth (locus YBR279W, strain paf1, stronger effect = lower value): 0.988
- normalized growth (locus YCL011C, strain gbp2, stronger effect = lower value): 0.939
- normalized growth (locus YCL016C, strain dcc1, stronger effect = lower value): 0.476 (active)
- normalized growth (locus YCL061C, strain MRC1, stronger effect = lower value): 0.867 (active)
- normalized growth (locus YCL069W, strain vba3, stronger effect = lower value): 1
- normalized growth (locus YCR088W, strain abp1, stronger effect = lower value): 0.986
- normalized growth (locus YDL005C, strain med2, stronger effect = lower value): 0.681 (active)
- normalized growth (locus YDL040C, strain nat1, stronger effect = lower value): 0.994
- normalized growth (locus YDR001C, strain nth1, stronger effect = lower value): 0.999
- normalized growth (locus YDR069C, strain doa4, stronger effect = lower value): 0.842 (active)
- normalized growth (locus YDR137W, strain rgp1, stronger effect = lower value): 1.1
- normalized growth (locus YDR159W, strain sac3, stronger effect = lower value): 0.947
- normalized growth (locus YDR195W, strain ref2): 1.05
- normalized growth (locus YDR297W, strain sur2, stronger effect = lower value): 0.96
- normalized growth (locus YDR334W, strain swr1, stronger effect = lower value): 1.01
- normalized growth (locus YDR335W, strain msn5, stronger effect = lower value): 0.993
- normalized growth (locus YDR392W, strain spt3, stronger effect = lower value): 0.795
- normalized growth (locus YEL003W, strain gim4, stronger effect = lower value): 0.966
- normalized growth (locus YEL037C, strain rad23, stronger effect = lower value): 0.979
- normalized growth (locus YEL061C, strain CIN8 (second series), stronger effect = lower value): 0.982
- normalized growth (locus YER015W, strain faa2, stronger effect = lower value): 0.986
- normalized growth (locus YER016W, strain bim1, stronger effect = lower value): 0.909 (active)
- normalized growth (locus YER111C, strain swi4, stronger effect = lower value): 1.01
- normalized growth (locus YER155C, strain BEM2 (second series), stronger effect = lower value): 0.885
- normalized growth (locus YFR010W, strain ubp6, stronger effect = lower value): 0.877 (active)
- normalized growth (locus YGL167C, strain pmr1, stronger effect = lower value): 1
- normalized growth (locus YGL173C, strain kem1, stronger effect = lower value): 0.991
- normalized growth (locus YGL227W, strain vid30, stronger effect = lower value): 0.994
- normalized growth (locus YGL240W, strain doc1, stronger effect = lower value): 0.892
- normalized growth (locus YGL253W, strain hxk2, stronger effect = lower value): 0.996
- normalized growth (locus YHR013C, strain ard1, stronger effect = lower value): 0.874
- normalized growth (locus YHR027C, strain rpn1, stronger effect = lower value): 0.978
- normalized growth (locus YHR030C, strain SLT2, stronger effect = lower value): 0.974
- normalized growth (locus YHR079C, strain IRE1, stronger effect = lower value): 0.946
- normalized growth (locus YHR142W, strain chs7, stronger effect = lower value): 0.964
- normalized growth (locus YJL092W, strain hpr5, stronger effect = lower value): 0.712 (active)
- normalized growth (locus YJL095W, strain BCK1 (second series), stronger effect = lower value): 0.986
- normalized growth (locus YJL095W, strain BCK1, stronger effect = lower value): 1
- normalized growth (locus YJL115W, strain asf1, stronger effect = lower value): 0.341 (active)
- normalized growth (locus YJL129C, strain trk1, stronger effect = lower value): 0.933
- normalized growth (locus YJL154C, strain vps35, stronger effect = lower value): 0.998
- normalized growth (locus YJL164C, strain tpk1, stronger effect = lower value): 0.918
- normalized growth (locus YJL166W, strain qcr8, stronger effect = lower value): 0.945
- normalized growth (locus YJR066W, strain TOR1, stronger effect = lower value): 0.919
- normalized growth (locus YKL160W, strain elf1, stronger effect = lower value): 0.985
- normalized growth (locus YKR026C, strain gcn3, stronger effect = lower value): 0.998
- normalized growth (locus YKR091W, strain srl3, stronger effect = lower value): 1
- normalized growth (locus YLL001W, strain dnm1, stronger effect = lower value): 0.936
- normalized growth (locus YLL026W, stronger effect = lower value): 0.977
- normalized growth (locus YLL041C, strain sdh2, stronger effect = lower value): 0.99
- normalized growth (locus YLR027C, strain aat2, stronger effect = lower value): 0.916 (active)
- normalized growth (locus YLR113W, strain HOG1, stronger effect = lower value): 0.971
- normalized growth (locus YLR221C, strain rsa3, stronger effect = lower value): 0.899 (active)
- normalized growth (locus YLR258W, strain gsy2, stronger effect = lower value): 0.969
- normalized growth (locus YLR262C, strain YPT6 (second series), stronger effect = lower value): 1
- normalized growth (locus YLR320W, strain mms22, stronger effect = lower value): 0.208 (active)
- normalized growth (locus YLR342W, strain FKS1, stronger effect = lower value): 0.927
- normalized growth (locus YLR357W, strain rsc2, stronger effect = lower value): 0.987
- normalized growth (locus YLR370C, strain arc18, stronger effect = lower value): 0.923
- normalized growth (locus YLR384C, strain iki3, stronger effect = lower value): 0.994
- normalized growth (locus YML120C, strain ndi1, stronger effect = lower value): 0.956
- normalized growth (locus YMR058W, strain fet3, stronger effect = lower value): 0.949
- normalized growth (locus YMR125W, strain sto1, stronger effect = lower value): 0.98
- normalized growth (locus YMR129W, stronger effect = lower value): 0.984
- normalized growth (locus YMR205C, strain PFK2, stronger effect = lower value): 0.947
- normalized growth (locus YMR231W, strain pep5, stronger effect = lower value): 1
- normalized growth (locus YNL071W, strain lat1, stronger effect = lower value): 0.987
- normalized growth (locus YNL183C, strain NPR1, stronger effect = lower value): 0.952
- normalized growth (locus YNL209W, strain ssb2, stronger effect = lower value): 0.986
- normalized growth (locus YNL248C, strain rpa49, stronger effect = lower value): 0.945
- normalized growth (locus YNL322C, strain KRE1 (second series), stronger effect = lower value): 0.822 (active)
- normalized growth (locus YNR049C, strain mso1, stronger effect = lower value): 0.989
- normalized growth (locus YOR001W, strain rrp6, stronger effect = lower value): 0.915
- normalized growth (locus YOR070C, strain gyp1, stronger effect = lower value): 0.984
- normalized growth (locus YOR080W, strain dia2, stronger effect = lower value): 0.494 (active)
- normalized growth (locus YOR083W, strain WHI5, stronger effect = lower value): 0.934
- normalized growth (locus YOR106W, strain vam3, stronger effect = lower value): 0.926
- normalized growth (locus YOR231W, strain MKK1, stronger effect = lower value): 1.01
- normalized growth (locus YOR265W, strain rbl2, stronger effect = lower value): 0.985
- normalized growth (locus YOR270C, strain vph1, stronger effect = lower value): 0.935
- normalized growth (locus YOR290C, strain snf2, stronger effect = lower value): 0.823 (active)
- normalized growth (locus YPL051W, strain arl3, stronger effect = lower value): 0.992
- normalized growth (locus YPL078C, strain atp4, stronger effect = lower value): 1.02
- normalized growth (locus YPL106C, strain sse1, stronger effect = lower value): 1.02
- normalized growth (locus YPL240C, strain hsp82, stronger effect = lower value): 0.991
- normalized growth (locus YPL256C, strain CLN2, stronger effect = lower value): 0.944
